# The whole screen tested about 16,000 compounds, of which about 2,600 (16%) were called active. Inconclusive results (about 20%) are left out. Calls come from the whole dose curve; as a rule, active = well fitted curve in the direction sought with a large enough effect; inconclusive = small, poorly fitted or top-dose-only effect, or effect the other way; inactive = no such curve, though single readings can be large or run the other way. A selection follows.
# Target: Cytochrome P450 2D6 (Homo sapiens) (UniProt P10635)
# Sequence (P10635 whole entry, looked up): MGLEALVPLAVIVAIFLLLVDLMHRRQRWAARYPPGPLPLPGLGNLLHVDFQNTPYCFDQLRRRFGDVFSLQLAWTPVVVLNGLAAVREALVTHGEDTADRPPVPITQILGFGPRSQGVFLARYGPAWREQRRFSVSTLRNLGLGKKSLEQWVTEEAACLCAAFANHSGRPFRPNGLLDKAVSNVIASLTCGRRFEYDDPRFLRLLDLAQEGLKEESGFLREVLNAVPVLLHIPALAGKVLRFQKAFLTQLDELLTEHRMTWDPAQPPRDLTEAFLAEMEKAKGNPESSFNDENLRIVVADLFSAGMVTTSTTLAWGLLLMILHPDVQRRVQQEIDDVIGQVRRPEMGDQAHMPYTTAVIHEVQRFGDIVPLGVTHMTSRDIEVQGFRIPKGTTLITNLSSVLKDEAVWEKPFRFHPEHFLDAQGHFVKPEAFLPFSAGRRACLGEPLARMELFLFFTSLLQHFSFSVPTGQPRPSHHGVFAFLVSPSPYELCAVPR
# Assay: Cytochrome panel assay with activity outcomes
# Settings: recombinant CYP, pro-luciferin dealkylation, luminescence, p450-cyp2d6; series mostly up to 57.1 µM
# % is set by controls: 0 for no effect and ±100 for the full control effect.
Structure (SMILES),AC50,"activity, negative = inhibition"
NOCC(=O)O,inactive,
O=S(=O)(NCc1cccnc1)c1ccc(Cl)nc1,inactive,
CCOc1cc(-c2noc(N)c2C#N)cc(OCC)c1OCC,inactive,
CN1CCN(c2ncc3nc(CCc4ccccc4)c(=O)n(Cc4ccc(F)cc4)c3n2)CC1,inactive,
O=c1c(-c2ccc(F)c(F)c2)nc2cncnc2n1Cc1ccccc1Cl,inactive,
Cn1cc([N+](=O)[O-])c(C(=O)Nc2cc(Oc3cccnc3)cc([N+](=O)[O-])c2)n1,12.6 µM (active),
Cc1cc(C)c(NC(=O)C[C@H](CC(=O)O)c2cccc3ccccc23)c(C(=O)N2CCC3(CCCC3)CC2)c1,inactive,
Cc1c(C(=O)O)nc(/C=C\C(=O)O)[nH]c1=O,,6.81% [at 11.4 µM] (inactive)
O=C(Nc1ccc(-c2csc(-c3ccccc3)n2)cc1)c1ccccc1Cl,inactive,
CCOC(=O)N/N=C\c1ccc([N+](=O)[O-])o1,inactive,
CS(=O)(=O)N(CC(=O)Nc1cccc(F)c1)c1cccc([N+](=O)[O-])c1,0.631 µM (active),
O=C(O)c1cc(=O)cc(C(=O)O)[nH]1,inactive,
CC1CCCN(CCCNC(=O)C2CC(=O)N(c3ccc(F)c(Cl)c3)C2)C1 (configuration not stated),15.8 µM (active),
CCc1nnc(NC(=O)c2c(C)nn(-c3ccccc3)c2Cl)s1,inactive,
Cc1cc(=O)[nH]c(-n2[nH]c(C)cc2=O)n1,inactive,
COc1ccccc1OCCCOc1ccc([N+](=O)[O-])cc1Cl,11.2 µM (active),
CNc1cc(-c2ccccc2CN(C)C)ncn1,0.631 µM (active),
CS/C(N)=N/N=C/c1ccc([N+](=O)[O-])cc1,inactive,
Cc1cnc2cc(Cl)ccc2c1SCC(=O)O,,8.22% [at 11.4 µM] (inactive)
O=C(Cn1nnc2ccccc21)N1CCCCC1,inactive,
COc1cccc(NC(=O)c2oc3ccccc3c2NC(C)=O)c1,inactive,
CCN1CCN(c2nc(-c3ccccn3)nc3ccccc23)CC1,inactive,
O=C(NC[C@@H](O)CO)c1c(I)c(C(=O)NC[C@@H](O)CO)c(I)c(N(CCO)C(=O)CO)c1I,inactive,
N[C@H](C(=O)N[C@@H]1C(=O)N2C(C(=O)O)=C(Cl)CS[C@@H]12)c1ccccc1,inactive,
CCCN1CNC(=S)N(c2cccc(C)c2C)C1,inactive,
COCc1c(C(=O)OCC(=O)N2c3ccccc3NC(=O)C2(C)C)oc2ccccc12,inactive,

Structure (SMILES),AC50,"activity, negative = inhibition"
CCCn1c(=O)c2[nH]c(-c3ccc(OCC(=O)NCCN)cc3)nc2n(CCC)c1=O,inactive,
CCN(CC)CCOC(=O)c1cc(Cl)c(N)cc1OC,15.8 µM (active),
CC1=C(C(N)=O)C(c2ccccc2)n2nc(-c3ccncc3)nc2N1 (configuration not stated),inactive,
CC1=C(C(=O)Nc2ccccc2F)C(c2ccsc2)C2=C(CC(c3ccccc3)CC2=O)N1 (configuration not stated),inactive,
O=c1nc2ccccc2c(NS(=O)(=O)c2ccc(Cl)cc2)n1-c1ccccc1,inactive,
COc1ccccc1CNc1nc(-c2cccc(C#N)c2)nc2ccccc12,10 µM (active),
Cn1c(=O)c2c(nc(N3CCN(c4ccccn4)CC3)n2Cc2ccc(Cl)cc2Cl)n(C)c1=O,inactive,
O=C(CN1CCN(C2CCCCC2)CC1)NCCC1=CCCCC1,15.8 µM (active),
CC1(C)CC(=O)c2cnc(N)nc2C1,inactive,
COCCNC(=O)c1ccc2c(c1)nc(C)n2-c1cc(OC)c(OC)c(OC)c1,inactive,
CS(=O)(=O)Nc1cccc(-c2ccc3ncnc(NCc4cccs4)c3c2)c1,20 µM (active),
CCCCCCCCCCCCC/C=C\[C@@H](O)[C@@H](N)CO,15.8 µM (active),
COCCCNCCCCOc1c(Cl)cc(C)cc1Br,0.708 µM (active),
O=C(Nc1cccc(-c2nc3ncccc3o2)c1)c1sc2cc(Cl)ccc2c1Cl,inactive,
COc1ccc(Oc2ncc3ncc(=O)n(C)c3n2)cc1,inactive,
CC(C)(C)c1nnc(NC(=O)NS(=O)(=O)c2ccccc2)s1,inactive,
CNC(=S)NNC(=O)c1sccc1OCc1ccc(C)cc1,inactive,
Cn1c(=O)[nH]c(=O)c2c1nc(CN1CCOCC1)n2CCCO,inactive,
Cc1cc(N)c2ccccc2[n+]1CCCCCCCCCCCCCC[n+]1c(C)cc(N)c2ccccc21,7.94 µM (active),
CC(=O)CCCCn1c(=O)c2c(ncn2C)n(C)c1=O,inactive,
Cc1ccnc(N2C(=O)C3C4CC(C(Br)C4Br)C3C2=O)c1 (configuration not stated),inactive,
CC(=O)N1CCc2cc(S(=O)(=O)CCC(=O)Nc3c(C)n(C)n(-c4ccccc4)c3=O)ccc21,inactive,
CCOC(=O)c1[nH]c2cc(OC)c(OC)cc2c1NC(=O)c1ccc2c(c1)OCO2,inactive,
COC(=O)C(C(=O)OC)C(C[N+](=O)[O-])c1ccc(OC)c(OC)c1 (configuration not stated),inactive,
O=C(c1ccncc1)N1CCC2(CC1)CCN(c1ccccc1)CC2,inactive,
O=C(c1ccccc1)N1CCSC1=S,inactive,

Structure (SMILES),AC50,"activity, negative = inhibition"
CN[C@H]1[C@@H](O[C@@H]2[C@H](O[C@@H]3[C@@H](O)[C@@H](O)[C@@H](N=C(N)N)[C@@H](O)[C@@H]3N=C(N)N)O[C@H](C)[C@@]2(O)C=O)O[C@@H](CO)[C@@H](O)[C@H]1O,inactive,
COc1ccc(NC(=O)CN2c3cccc4cccc(c34)S2(=O)=O)cc1,inactive,
OC[C@@H]1O[C@H](O)[C@@H](Cl)[C@H](O)[C@@H]1O,inactive,
Cc1ncc([N+](=O)[O-])n1CCO,inactive,
Cc1cnc(CNc2ncncc2-c2ccoc2)cn1,inactive,
N#CCCn1c(=O)c(-c2cc(F)cc(F)c2)nc2cnc(Nc3ccccc3)nc21,inactive,
CC(C)(C)c1ccc(-c2c(C#N)c(N)nc3c2CCCC3)s1,inactive,
Cc1cc[n+](CC(=O)Nc2cc(C(F)(F)F)ccc2Cl)cc1,0.224 µM (active),
CC(C)C(=O)Nc1ccc(NC(=O)c2cccnc2)cn1,inactive,
N[C@H](C(=O)O)c1cc(O)cc(O)c1,inactive,
COc1cccc(/C=N/NC(=O)C(=O)NCc2cccnc2)c1,inactive,
C=CCSc1nc(C)cc(/C=C\c2ccccc2)c1C#N,2.82 µM (active),
Cc1ccc(S(=O)(=O)NCc2cccc([N+](=O)[O-])c2)cc1,,1.17% [at 11.4 µM] (inactive)
C[C@@]12C(=O)OC(=O)[C@@]1(C)[C@@H]1CC[C@@H]2O1,inactive,
CCOC(=O)C1=C(O)/C(=C/c2cc(OC)c(OC)c(OC)c2)N=C1C,inactive,
CCc1c(O)nc2sc3ccccc3n2c1=O,inactive,
COCCn1c(=O)c(-c2cc(F)cc(F)c2)nc2cnc(Oc3cccc(Cl)c3)nc21,inactive,
Cc1noc(C)c1-c1cc(NC2CCNCC2)ncn1,inactive,
COC(=O)C1CCN(c2cc(=O)n(C3CCCCC3)c(=O)[nH]2)CC1,inactive,
O=C(NC(=S)NNC(=O)c1cccs1)c1ccco1,inactive,
CO[C@@H](C(C)C)[C@@H](C)[C@@H]1OC(=O)C[C@@H]1O,,-14.8% [at 11.4 µM] (inactive)
O=C(c1ccco1)N1CCC2(CCCN(Cc3ccccc3)C2)CC1,inactive,
O=C(O)[C@@H]1[C@@H](C(=O)Nc2ccccc2)[C@@H]2C=C[C@@H]1O2,,2.5% [at 11.4 µM] (inactive)
CCOc1ccc(C(=O)Nc2ccc(Cl)cn2)cc1Cl,7.94 µM (active),
O=C(NC(N1CCCC1)C(Cl)(Cl)Cl)c1ccccc1 (configuration not stated),inactive,
O=S(=O)(c1ccccc1)c1cnc(-c2cccnc2)nc1-c1ccc(Cl)cc1Cl,inactive,

Structure (SMILES),AC50,"activity, negative = inhibition"
CC(C)CN=C(N)N=C(N)N,,7.41% [at 11.4 µM] (inactive)
CCc1cc[n+](-c2nc3ccccc3nc2C(=C=[N-])C#N)cc1,inactive,
CCn1c(=O)c2[nH]c(-c3ccccc3)nc2n(CC)c1=O,inactive,
CCCc1cc(=O)oc2cc(OCC(=O)N3CCc4ccccc43)ccc12,inactive,
O=C(N/N=C/c1cccc(OC2CSC2)c1)c1ccccc1O,inactive,
CC(C)(CO)N1CCN(C(=S)Nc2ccccc2)CC1,,-13.1% [at 11.4 µM] (inactive)
CCCCCc1nc2c(C#N)c(-c3ccc(Cl)cc3)ccn2n1,inactive,
Cc1ccc([C@@H](O)c2cnc(C)n2Cc2ccccc2)cc1,0.631 µM (active),
COc1ncc2nc(-c3cc(F)cc(F)c3)c(=O)n(CCC#N)c2n1,inactive,
Cc1cccc(N2CCN(C(=O)CSCc3c(C)noc3C)CC2)c1C,inactive,
O=C(c1cc(C(F)(F)F)cc(C(F)(F)F)c1)N1CCC2(CC1)CN(Cc1ccccc1)C2,inactive,
COC(=O)C1=C(C)NC(C)=C(C(=O)OCCSc2ccccc2)[C@@H]1C,25.1 µM (active),
COCCNC(=O)c1onc(CSc2cccc(Cl)c2)c1C(=O)O,inactive,
CCOc1ccccc1NC(=O)C(=O)NCC1CCCN1CC (configuration not stated),inactive,
COCCNC(=O)c1onc(CSc2ccc(Cl)cc2)c1C(=O)O,inactive,
O=C(Nc1nccs1)c1sc2cc(Cl)ccc2c1Cl,inactive,
O=c1c2ccccc2nc2n1CCC2,inactive,
CS(=O)(=O)Nc1cccc(-c2nc(NCCN3CCOCC3)c3ccccc3n2)c1,inactive,
Cc1ccc(C(=O)C(OC(=O)CCC(=O)Nc2cccc(C)c2)c2ccccc2)cc1 (configuration not stated),28.2 µM (active),
CN1CCN(c2ncc3nc(-c4ccccc4)c(=O)n(Cc4ccc(F)cc4)c3n2)CC1,inactive,
C=CCn1cc(/C=N\NC(=O)c2cc3c(ccc4ccccc43)o2)c2ccccc21,inactive,
CC(C)(C)N1C(=O)[C@H]2[C@@H]3[C@H](O)C=CC(=O)[C@H]3CC[C@H]2C1=O,,7.58% [at 11.4 µM] (inactive)
COCCNC(=O)C(c1ccc(C)o1)N(CC1CCCO1)C(=O)Cn1nnc2ccccc21 (configuration not stated),inactive,
O=[N+]([O-])c1cc(F)c(N2CCOCC2)cc1N1CCCCC1,10 µM (active),

# Reference: PubChem BioAssay AID1851 (National Center for Advancing Translational Sciences (NCATS), 2009)
